Cycloheximide cs – affects cycloheximide protein synthesis inhibition readout, counter-screen | cell reporter, cycloheximide protein synthesis inhibition counterscreen | max response, % | 12% of 300,000 active; in the data active = max response mostly above about 13%, no sharp cut-off; inactive = mostly below about 14%; also: read at 38.3 µM for the half of the compounds with a filed dose; 0% is about no effect
SARS PLpro yeast – inhibitors of SARS-CoV papain-like protease in yeast; S. cerevisiae expressing SARS-CoV PLpro, growth rescue; Potency, µM (top dose mostly 32.9 µM), inactives show top-dose activity, positive = growth rescue, actives largely listed as activators; 0.19% of 330,000 active; AID 485353; calls by dose curve; also: potency is read from the fitted curve at half-maximal effect; 0% is about no effect; nearly all actives have a fitted effect of over 55% in size
Shiga toxin inh – inhibitors of Shiga toxin in Vero cells; 9.2% of 290,000 active; inhibition, % at 38.7 µM; Vero cells, Shiga toxin protein synthesis inhibition reporter; in the data active = inhibition mostly above about 28%, no sharp cut-off; inactive = mostly below about 43%; also: 0% is about no effect
Pf growth 96h – P. falciparum growth inhibition at 96 hour, primary screen for plastid delayed-death inhibitors. P. falciparum luciferase reporter growth, 96 h. Potency, µM (series often up to 28.7 µM), inactives show at the top dose activity change, negative = inhibition, actives largely listed as inhibitors. 6.9% of 320,000 active. AID 504834; also: potency is read from the fitted curve at half-maximal effect; % is scaled to controls: 0 for no effect and ±100 for the full control effect
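P. falciparum expressing integrated firefly luciferase grown in erythrocytes (2% hematocrit, 0.05% parasitemia final) with compounds for 96 hours at 37 C, 5% CO2. Growth inhibition read as loss of luminescence after adding luciferase detection reagent.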
AMA1-RON2 inh – inhibitors of Plasmodium falciparum AMA1-RON2 interaction | AlphaScreen AMA1-biotinylated RON2 peptide binding | Potency, µM (series often up to 58.2 µM), without a hit: at the top dose activity change, negative = inhibition, usual class: inhibitors | 0.2% of 360,000 active;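 also: potency is read from the fitted curve at half-maximal effect; 0% = vehicle wells and -100% = peptide control; nearly all actives have a fitted effect of over 45% in size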
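AMA1 (3D7) with his tag at 25 nM final met compounds first, then biotinylated RON2 peptide at 25 nM; detection used donor plus acceptor beads, 10 µg/mL apiece, read by AlphaScreen after 30 min at room temperature.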
Pf growth 48h – inhibits P. falciparum growth in the first generation, 48 h; 5.9% of 310,000 active; Potency, µM (titrated, usually from 28.7 µM), inactives show at the top dose activity change, negative = inhibition, actives largely listed as inhibitors; P. falciparum luciferase growth in erythrocytes, 48 h; also: potency is read from the fitted curve at half-maximal effect; % is scaled to controls: 0 for no effect and ±100 for the full control effect
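Firefly luciferase activity from engineered P. falciparum reports growth; inhibitors lower the luminescent signal. Cultures contained 2% hematocrit erythrocytes at 0.1% final parasitemia.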
Active calls of the source: *; ? = inconclusive; . = no result shown; [ ] = dose if it differs, or a comment. The list is not random: actives were taken first. Their share in the collection is about 19%. Unless noted, calls follow the shape of the dose curve; as a rule, active = well fitted curve in the direction sought with a large enough effect; inconclusive = small, poorly fitted or top-dose-only effect, or another doubt; inactive = no such curve, though single readings can be large; an effect the other way counts as inactive or inconclusive.

SMILES	Cycloheximide cs	SARS PLpro yeast	Shiga toxin inh	Pf growth 96h	AMA1-RON2 inh	Pf growth 48h
NC1=NC(=O)C2(COC(c3cccnc3)OC2)S1 (configuration not stated)	2	-3%	-10	?	-11%	-1%
CCOc1ccc(CN2CCN(Cc3[nH]c4ccccc4c3C)CC2CCO)cc1 (configuration not stated)	-3	-1%	-23	10µM*	-12%	?
Cc1nc(NCc2ccc3c(c2)OCO3)c2nnn(Cc3ccccc3)c2n1	2	3%	5	12µM*	8%	3%
COc1ccc(N(C(=O)c2cccnc2)S(=O)(=O)c2ccc(Cl)cc2)cc1	3	?	0	5.2µM*	-11%	2%
Cc1cccc(Nc2nc(NCc3ccco3)c3ccccc3n2)c1	11*	-83%	23	?	?	0.66µM*
Cc1cc[n+](CC(=O)Nc2nc3ccccc3s2)cc1	6	0%	3	?	-9%	15%
CCCc1nc2cc(C)c(Br)c(C)n2c1Cc1ccsc1	.	.	.	.	-4%	.
CCOC(=O)C1CCN(c2nc(-c3ccccc3)nc3c2oc2ccccc23)CC1	-2	-5%	-20	.	-5%	?
CC(=O)Nc1cccc(-c2csc(C(C)(O)c3ccc(F)c(F)c3)n2)c1 (configuration not stated)	.	.	.	.	0%	.
CC(C)C[C@H](NC(=O)OC(C)(C)C)c1nnc(SCc2cccc(F)c2)o1	9	-13%	27*	10µM*	54%	?
COCC(C)n1c(SCC(=O)N2CCCCC2)nc2ccccc2c1=O (configuration not stated)	-3	2%	-15	0%	-1%	-24%
CN1CCN(CC(=O)N2c3ccccc3C(C)(c3ccccc3)CC2(C)C)CC1 (configuration not stated)	-5	-2%	-4	10µM*	3%	?
Cc1[nH]c(=O)cc2ccccc12	7	2%	5	29%	2%	?
CC(=Nc1ccc(C)c(C)c1)C1=C(O)CSC1=O	23*	-5%	45	-28%	-5%	.
COc1ccccc1-n1c(CNc2c(C)cccc2C)nnc1SCC(=O)N1CCOCC1	-2	0%	6	12µM*	36%	-2%
CN(Cc1ccccc1)C(=O)c1cccc(NC(=O)Cc2cccc(NC(=O)C3CCN(C(=O)C4CCC4)CC3)c2)c1	.	.	.	.	-15%	.
CCOC(=O)Cc1csc(NC(=O)CCS(=O)(=O)Cc2ccccc2)n1	1	4%	8	-17%	3%	0%
COc1cc(C(=O)O/N=C2\C=CC(=O)C=C2C)cc(OC)c1OC	-2	0%	-6	31%	-11%	32%
CN1CCN(C(=O)c2ccc(Cl)cc2)CC1	-3	2%	.	2.6µM*	-9%	-3%
NNC(=O)CN1C(=O)Nc2ccc(Cl)cc2C1c1ccccc1 (configuration not stated)	-3	-4%	2	?	36%	?
c1ccc(CN(Cc2cccs2)C(c2cccs2)c2nnnn2C2CCCC2)cc1 (configuration not stated)	-3	-24%	-21	.	-23%	13µM*
NNc1nc(Nc2ccccc2)nc(Nc2ccccc2)n1	28	-4%	36*	349%	27%	8.3µM*
COc1ccc(CN2CCn3ncc(C(=O)Nc4ccccc4)c3C2=O)cc1	32*	0%	52*	?	-7%	12%
C#CCOCCOCCOCCNc1nc(N2CCN(C(=O)C(Cc3cc4ccccc4[nH]3)n3cc(C(N)Cc4ccc(O)cc4)nn3)CC2)nc(N2CCN(C(=O)C(Cc3cc4ccccc4[nH]3)n3cc(C(N)Cc4ccc(O)cc4)nn3)CC2)n1 (configuration not stated)	-1	-2%	10	?	?	2.3µM*
O=C(NCCc1ccccc1)C1CCCN(S(=O)(=O)c2cccc3nsnc23)C1 (configuration not stated)	-7	23%	-10	1.2µM*	-8%	-17%
SMILES	Cycloheximide cs	SARS PLpro yeast	Shiga toxin inh	Pf growth 96h	AMA1-RON2 inh	Pf growth 48h
O=C(COC(=O)c1cncc(Br)c1)NC1CCCCCC1	-1	0%	-12	19%	-6%	3.3µM*
COc1ccccc1CN(Cc1nc2ccccc2c(=O)[nH]1)C(=O)Nc1ccccc1C	7	2%	1	.	64%	?
CCn1c(CC(=O)Nc2ccccc2Cl)nnc1SCC(=O)NC1CCCC1	-2	-1%	3	-4%	0%	13%
c1ccc(-c2cnc(CSc3nnc4ccccn34)o2)cc1	40*	0%	53*	.	-5%	187%
CCn1nc(C)cc1C(=O)NC1CCCc2c1cnn2-c1cc(F)cc(F)c1 (configuration not stated)	11	-7%	13	18%	14%	-4%
COc1cc(C(=O)NCCCc2ccccc2)cc(OC)c1OC	0	3%	.	-27%	16%	-30%
CCOc1cc(NC(=O)C2CC2)c(OCC)cc1NC(=O)c1ccccn1	-1	2%	-2	.	6%	15µM*
O=C1C(N2CCOCC2)=C(n2nnc3ccccc32)C(=O)c2ccccc21	45*	-35%	26	2.3µM*	?	.
COc1ccc(/C=N/n2c(C)nc3ccccc3c2=O)cc1	-2	-13%	38	67%	3%	49%
CCCCNC(=S)NNC(=O)c1cc(-c2ccncc2)nc2ccccc12	19*	0%	24	28%	85%	-3%
CCOc1ccccc1NC(=O)C1CCN(S(C)(=O)=O)CC1	1	.	-5	30%	3%	-125%
Cc1ccc(NC(=O)C2CC2c2ccccc2)c([N+](=O)[O-])c1 (configuration not stated)	35*	0%	34*	?	-16%	33%
CCn1c(Cc2ccc(OC)cc2)nnc1SCc1nc2ccccc2c(=O)[nH]1	0	2%	-5	?	10%	-17%
CCn1nc2cc(C(=O)NCCc3cccs3)ccc2c1OC	40*	18%	75*	-12%	6%	183%
Cc1ccc2nc(N3CC(=O)Nc4ccccc43)nc(-c3ccccc3)c2c1	-9	2%	-16	9.3µM*	6%	-9%
COc1ccc(-c2[nH]ncc2CN2CCN(c3ccc(F)cc3)CC2)cc1	7	0%	12	?	14%	13%
O=C(N/N=C/c1cc(Br)ccc1O)C(=O)Nc1ccccc1OC(F)(F)C(F)F	-1	-5%	-21	2.9µM*	34%	?
Cc1cccc(N(CC(=O)N2CCCCCC2)S(C)(=O)=O)c1	0	11%	-6	?	12%	11%
COc1ccc(/C=N/NC(=O)c2nnn(-c3nonc3N)c2-c2cccs2)cc1OC	13	1%	15	?	5%	?

Screens: PubChem BioAssay, National Center for Advancing Translational Sciences (NCATS)
